Test results: PubChem BioAssay (NCI)
About 79,000 compounds went through this panel and 15% of them were active in at least one assay; those are over-represented in the sample as a whole. Activity calls are given as the source filed them. Rule as the data show it: active = growth inhibition above about 70%; inactive = the rest.

Assays:
[1] = NCI Yeast Anticancer Drug Screen. Data for the rad50 strain (AID 155);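 also: 0% = growth of vehicle-only cultures of the same strain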; settings: S. cerevisiae rad50 strain growth inhibition; at 50.0 µM; active compounds read high
In short: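 Relative growth inhibition (compound vs vehicle) was measured in yeast with a defined repair-gene alteration.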

[2] = NCI Yeast Anticancer Drug Screen. Data for the mec2-1 strain (AID 157); settings: S. cerevisiae mec2-1 strain, at 50.0 µM, active compounds read high
In short: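 Using mec2-1 yeast: add compound, measure growth, express inhibition versus vehicle-treated cultures.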

[3] = NCI Yeast Anticancer Drug Screen. Data for the sgs1 mgt1 strain (AID 161);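 also: 0% = growth of cultures given vehicle only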; settings: S. cerevisiae sgs1 mgt1 strain, at 50.0 µM, active compounds read high
In short: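 Percent growth inhibition was derived by comparing compound-exposed mutant yeast with vehicle-exposed cultures. The strain carries alterations in DNA damage repair.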

[4] = NCI Yeast Anticancer Drug Screen. Data for the cln2 rad14 strain (AID 165);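 also: 0% = growth equal to vehicle treated cultures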; settings: S. cerevisiae cln2 rad14 strain, at 50.0 µM, active compounds read high
In short: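 Yeast strain cln2 rad14, bearing defects in cell cycle control and DNA repair, serves as the test system; values reflect growth inhibition compared with vehicle.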

[5] = NCI Yeast Anticancer Drug Screen. Data for the bub3 strain (AID 167); settings: S. cerevisiae bub3 mutant strain, at 50.0 µM, active compounds read high
In short: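 Screening used yeast with an engineered genetic alteration affecting cell cycle control. Compound-exposed cultures were compared with vehicle cultures, and reduced growth was taken as inhibition.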

[6] = NCI Yeast Anticancer Drug Screen. Data for the mlh1 rad18 strain (AID 175); settings: S. cerevisiae mlh1 rad18 strain growth inhibition; at 50.0 µM; active compounds read high
In short: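 Steps: expose repair-defective yeast to compound; measure growth; express inhibition against vehicle-treated controls.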

Measured: growth inhibition

O=c1[nH]c(SCc2ccco2)nc2ccccc12
inactive: [1] 0.05% | [2] 12.7% | [3] 6.3% | [4] -23.7% | [5] 1.8%

Nc1nc(-c2ccccc2)cc(-c2ccc(F)cc2)c1-c1ccc(Cl)cc1
inactive: [1] 16.9% | [2] -9.2% | [3] 20.4% | [4] 24.6% | [5] -0.95% | [6] -73.5%

CC(=O)NCCc1ccc(OC(C)=O)c(OC(C)=O)c1
inactive: [1] 0.15% | [2] -10.6% | [3] 26.2% | [4] 6.45% | [5] 23.4%

COC(=O)C1=C(NC(=O)Nc2ccc([N+](=O)[O-])cc2)OC(C)(C)C1c1ccc(Cl)cc1 (stereo not drawn)
inactive: [1] 23.6% | [2] 9.15% | [3] 6.45% | [4] -6.1% | [5] 1.1%

CCOC(SCC)C(O)C(O)C(O)C(O)CO (stereo not drawn)
inactive: [1] -1.9% | [2] -4.2% | [3] 20.4% | [4] -14.7% | [5] -7.8%

C=C(Br)CN=CN(C)C
inactive: [1] 23.6% | [2] 1.35% | [3] 10.9% | [4] 1.35% | [5] -10.1%

c1ccc(-c2ccccc2-c2ccccc2)cc1
inactive: [1] 18.1% | [2] -4.8% | [3] 10.6% | [4] -2.75% | [5] -8.15%

Nc1ccc(S(=O)(=O)N/N=C/c2ccc(O)cc2)cc1
inactive: [1] 4.35% | [2] -21.4% | [3] 4.7% | [4] -22.1% | [5] 5.1%

CC1(C)CCC(C)(C)c2cc(C(=O)O)ccc21
inactive: [1] 7.55% | [2] 5.3% | [3] 1.55% | [4] 5.4% | [5] 14.4%

CC(C)(C)C1=CC(=N/S(=O)(=O)c2ccccc2)/C(N=[N+]=[N-])=C(Cl)C/1=N\S(=O)(=O)c1ccccc1
inactive: [1] 54.8% | [2] 27.4% | [3] 48.2% | [4] 14% | [5] 23.6%

Cc1cc(C)c(Br)c(C)c1C
inactive: [1] -17.4% | [2] 4.15% | [3] -9.95% | [4] -53.4% | [5] 8.5%

O=C(c1ccccc1Cl)c1ccc2ccccc2c1C(=O)O
inactive: [1] 2.5% | [2] -0.55% | [3] -0.6% | [4] 6% | [5] -10%

CCOc1ccccc1/C=C(/C#N)C(N)=O
inactive: [1] 10.8% | [2] -0.5% | [3] -26.6% | [4] -29.9% | [5] -50.4%

Nc1ccccc1Br
inactive: [1] 29.6% | [2] 34.5% | [3] 21.4% | [4] -31% | [5] 12.2%

CC1CNC2C(C)C3C(CC4C5CCC6CC(N=Cc7ccccc7O)CCC6(C)C5CCC43C)OC2(O)C1 (stereo not drawn)
inactive: [1] 25.8% | [2] -6.2% | [3] -4.3% | [4] -3.95% | [5] 0.3%

O=C1C(=O)c2ccccc2C(O)=C1c1ccc(Br)cc1
inactive: [1] 8.85% | [2] -9.5% | [3] -2.8% | [4] -4.9% | [5] -3.65%

COC(=O)C(=O)C(C(=O)C(=O)Nc1ccccc1C(N)=O)c1nc2ccc(C(=O)c3ccccc3)cc2[nH]c1=O (stereo not drawn)
inactive: [1] -3.9% | [2] 20% | [3] -7.4% | [4] -17.1% | [5] -6.1%

O=C1C2C3CCC(O3)C2C(=O)N1Cc1ccccc1CN1C(=O)C2C3CCC(O3)C2C1=O (stereo not drawn)
active: [1] 82% | [2] 95.2% | [3] 89.2% | [4] 98.6% | [5] 98.1%

C#CC(C)(C)OC(=O)Nc1cccc(Cl)c1
inactive: [1] 12.8% | [2] -11.3% | [3] -16.1% | [4] -8.35% | [5] -20.6%

CS(=O)(=O)C(c1nc2n(c1O)/C(=N/C(=O)Nc1ccc(Cl)cc1)N=N2)c1nc2n(c1O)/C(=N/C(=O)Nc1ccc(Cl)cc1)N=N2
inactive: [1] -14.9% | [2] 4.5% | [3] -8.5% | [4] -16.3% | [5] 1.3%

Cc1ccc2c(c1)Nc1ccccc1P2(=O)O
inactive: [1] 7.8% | [2] -3.15% | [3] -40% | [4] 37.6% | [5] 14.3%

CCSCCCCSCC
inactive: [1] -2.85% | [2] -34.4% | [3] -15.7% | [4] 3.35% | [5] 6.3%

O=NN(Cc1ccccc1)NC(=O)c1ccccc1
inactive: [1] 6.2% | [2] 28.1% | [3] 8.9% | [4] -8.4% | [5] 20.9%

O=C(O)C(CO)Nc1ccccc1 (stereo not drawn)
inactive: [1] 18.9% | [2] 10.4% | [3] 22.1% | [4] 12.9% | [5] -0.65%

C=CCOC(=O)OCC=C
inactive: [1] 4% | [2] -8.55% | [3] 2% | [4] -3.7% | [5] 23.2%

CC(C)CCOC(=O)COc1ccc(Cl)cc1Cl
inactive: [1] 6.95% | [2] -13.7% | [3] 3.55% | [4] 19.2% | [5] 18.8%

COc1ccc(-c2cc(-c3ccccc3)[nH]c(=S)c2C#N)cc1
inactive: [1] -23.8% | [2] -19.8% | [3] -55.4% | [4] -19.1% | [5] 13.3%

c1ccc(-c2cc3ccccc3c(-c3ccccc3)c2-c2ccccc2)cc1
inactive: [1] -18.6% | [2] -1.75% | [3] -4.8% | [4] -1.85% | [5] -2.65%

CC(=O)OC1C(COC(=O)c2ccccc2)OC(Nc2ncc(-c3ccc(Br)cc3)s2)C(OC(=O)c2ccccc2)C1OC(=O)c1ccccc1 (stereo not drawn)
inactive: [1] 1.05% | [2] 15.4% | [3] -5.9% | [4] 31.9% | [5] -3.55%

c1ccc(C2=NC3(CCCCC3)N=C2c2ccccc2)cc1
inactive: [1] 27.1% | [2] 12.3% | [3] 6.6% | [4] -32% | [5] 21.2%

CSc1cc(C)n2nnnc2n1
inactive: [1] 1.25% | [2] -11.9% | [3] -3.2% | [4] -27.2% | [5] -3.75%

c1ccc2c(c1)c1ccccc1c1c3ccccc3c3ccccc3c21
inactive: [1] -10.9% | [2] -14.6% | [3] -1.05% | [4] -18.6% | [5] 0.65%

Cc1ccc2nc(N(C)C)cc(N(C)C)c2c1
inactive: [1] -7.1% | [2] 6% | [3] 0.2% | [4] -100% | [5] -4.1%

C=CCCC1(C)OC(C)C(C)O1 (stereo not drawn)
inactive: [1] 8.75% | [2] 3.65% | [3] -0.95% | [4] -33% | [5] -5.85%

O=[N+]([O-])c1ccc(N(CCO)CCO)nc1
inactive: [1] -15.7% | [2] -76.6% | [3] 5.15% | [4] 19.5% | [5] -19.3%

COc1ccc(C2C(Cl)C(=O)N2n2cnc3ccccc3c2=O)cc1OC (stereo not drawn)
inactive: [1] -20.7% | [2] -0.35% | [3] 0.1% | [4] 8.9% | [5] -10.9%

CSc1cc(Cl)c(C)cc1S(=O)(=O)NC(=O)NNc1cccc(C(F)(F)F)n1
inactive: [1] 15.2% | [2] 5.25% | [3] 9.5% | [4] -5.4% | [5] -4.9%

CCCOS(=O)(=O)O
inactive: [1] -13.7% | [2] -15.1% | [3] 1.7% | [4] 7% | [5] 6.65%

Cc1ccc(S(=O)(=O)c2ccccn2)cc1
inactive: [1] -37.2% | [2] -11.2% | [3] -9.35% | [4] -1.7% | [5] -13%

CC(C)(O)C(C)(O)C#CC(C)(O)C(C)(C)O (stereo not drawn)
inactive: [1] -2.65% | [2] 1.2% | [3] 1.3% | [4] -15.2% | [5] 2.5%

COc1cc(C=O)c(-c2c(C=O)ccc3c2OCO3)c(OC)c1OC
inactive: [1] 24.4% | [2] -1.9% | [3] 30.2% | [4] 18.1% | [5] 26% | [6] -1.5%

CCOC(=O)C12CCC(C(=O)OCC)(CC13OCCO3)C1(C2)OCCO1
inactive: [1] 11.1% | [2] 9.95% | [3] 10% | [4] 5.55% | [5] 7.35% | [6] 15.9%

c1ccc(SC2CCSc3ccccc3C2Sc2ccccc2)cc1 (stereo not drawn)
inactive: [1] 3.2% | [2] -14.7% | [3] 3.2% | [4] 3.65% | [5] 0.5% | [6] 11.2%

O=c1[nH]ncc2ccc([N+](=O)[O-])cc12
inactive: [1] 6.45% | [2] 7.9% | [3] -1.25% | [4] -1.25% | [5] -2.3% | [6] -6.8%

Cc1ccc(C)c(OC(=O)Nc2ccccc2)c1
inactive: [1] -3.15% | [2] 4.8% | [3] -10.1% | [4] -4.1% | [5] -3.7% | [6] -11.9%

Brc1cccc[n+]1CCC[n+]1ccccc1Br
inactive: [1] 14.8% | [2] 18.8% | [3] 28.2% | [4] 33.2% | [5] 19.4% | [6] 15.8%

CCCc1c(O)c(=O)c2c(OC)cc(OC)c3c4c(OC)cc(OC)c5c(=O)c(O)c(CCC)c(c1c23)c54
active: [1] 86.1% | [2] 89.4% | [3] 81.3% | [4] 84.5% | [5] 75.8% | [6] 89%
